Reference: PubChem BioAssay AID624116 (National Center for Advancing Translational Sciences (NCATS), 2012)
Inconclusive results are not listed. Values without a mark were called inactive. Calls of active or inactive are those of the source. The call rests on the fitted dose curve; in most records, active means well fitted activation curve with a large enough effect; inconclusive means small, poorly fitted or top-dose-only effect; inactive means no such curve, though single readings can be large or run the other way.

experiment: qHTS Assay for Rab9 Promoter Activators: Hit Validation Using Renilla Luciferase Read-Out for Rab9; conditions: Huh7 Rab9 promoter Renilla luciferase reporter, 24 h; series mostly up to 76.9 µM; activation, negative = inhibition: at the top concentration; on activation, negative = inhibition: % of control where 0% means no effect
In short: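 Luciferase reporter read-out: promoter activation measured by luminescence after 10 min with detection reagent at room temperature. Cells were Huh7 with a stable promoter-luciferase construct, treated 24 h at 37 deg C.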
Potency means the concentration at half of the fitted maximal effect.

| SMILES | activation, negative = inhibition | Potency |
| --- | --- | --- |
| Cc1ccc(NC(=O)c2cccc(N3C(=O)CCC3=O)c2)nc1 | -0.587% | – |
| O=C(O)CSc1nnc(-c2ccncc2)n1CCc1ccccc1 | 1.59% | – |
| Cn1c(CCN2CCN(c3ccccc3)CC2)nc2cc(NC(=O)c3ccco3)ccc21 | -43.4% | – |
| CCCNC(=O)C1CCN(S(=O)(=O)c2ccc3[nH]c(=O)ccc3c2)CC1 | -0.496% | – |
| Cc1nc(-c2ccccn2)sc1C(=O)Nc1ccc(F)cc1F | -4.26% | – |
| Cc1noc(/C=C/N(C)C)c1S(=O)(=O)N1CCCC(C(=O)N2CCCCC2)C1 (stereo not drawn) | -4.53% | – |
| CC(=O)Nc1ccc(-c2csc(Nc3ncccn3)n2)cc1 | 2.38% | – |
| O=C(CSc1nnc(-c2ccccn2)o1)Nc1ccccc1F | -6.23% | – |
| Cc1ccc(NC(=O)Nc2cccc3ccccc23)cc1 | -5.88% | – |
| CC1CCCN(C(=S)Nc2ccc(Nc3ccccc3)cc2)C1 (stereo not drawn) | -6.42% | – |
| C=CCn1c(C)nnc1SCC(=O)Nc1nccs1 | -0.0592% | – |
| CC(C)CC(=O)N1CCN(c2ccc(NC(=O)c3ccco3)cc2)CC1 | 13.3% | – |
| Nc1c(N(CCO)C(=O)/C=C/c2ccco2)c(=O)[nH]c(=O)n1Cc1ccccc1 | 5.1% | – |
| O=C(N/N=C/c1ccc(-c2ccc(Br)cc2)o1)c1ccc2c(c1)OCO2 | -4.86% | – |
| O=C(Nc1ccc(-c2nc3cccnc3s2)cc1)c1ccc(Cl)nc1 | -11% | – |
| COc1ccc(NC(=O)Nc2ccc(Cc3ccncc3)cc2)cc1OC | -56.6% | – |
| COc1ccccc1C(=O)Nc1nnc(SCC(=O)NC2CCCC2)s1 | 8.95% | – |
| Cc1ccc(S(=O)(=O)N2CCN(c3cnn(C)c(=O)c3Cl)CC2)cc1 | -1.64% | – |
| CCc1cc(C(=O)Nc2ccccc2)cs1 | -35.2% | – |

| SMILES | activation, negative = inhibition | Potency |
| --- | --- | --- |
| O=C(c1cccc(Oc2ccc([N+](=O)[O-])cc2)c1)N1CCOCC1 | -14.1% | – |
| O=C(CSc1nnc(-c2ccccc2)o1)Nc1ccccc1F | -12.2% | – |
| Cc1ccc(NC(=O)COC(=O)C2C3CC4OC(=O)C2C4C3)cc1Cl (stereo not drawn) | -1.3% | – |
| CC(C)(C)NC(=S)NNC(=O)c1ccc2ncccc2c1 | -21.4% | – |
| CC1CCc2sc(C(=O)NNC(=S)NC3CC3)cc2C1 (stereo not drawn) | -53.2% | – |
| CCN(CC)S(=O)(=O)c1ccc(NCc2ccccn2)nc1 | 1.11% | – |
| Cc1nc2sc(C(=O)OC(C)C)c(N)c2c(C)c1C | 4.33% | – |
| CC(=O)Nc1ccc(NC(=O)COc2ncnc3ccccc23)cc1 | 0.815% | – |
| O=C(COC(=O)c1ccc(-c2nnc(-c3ccccc3)o2)cc1)c1ccccc1 | -3.43% | – |
| CC(C)(C)C(=O)N/C(N)=N/c1nc2ccccc2o1 | -60.7% | – |
| Cc1ccc(S(=O)(=O)/N=C(/Nc2ccccn2)c2ccc(Cl)cc2)cc1 | – | 14.6 µM (active) |
| COC(=O)c1ccccc1S(=O)(=O)NNC(=O)Nc1ccccc1 | 0.761% | – |
| Cc1ccc(N(O)C(=O)NCCCCNC(=O)N(O)c2ccc(C)cc2)cc1 | 1.97% | – |
| Cc1ccc(C(=O)Nc2ccc(N3CCN(C)CC3)nc2)cc1 | -4.41% | – |
| COc1ccc(NC(=O)CSc2ccc([N+](=O)[O-])cc2)cc1S(=O)(=O)N1CCOCC1 | -11.2% | – |
| CCOC(=O)c1cc2sccc2n1CC(=O)N1CCCc2ccccc21 | -0.541% | – |
| COc1ccc(S(=O)(=O)NC(C(=O)NCCc2ccccn2)C(C)C)cc1 (stereo not drawn) | -2.29% | – |
| Fc1ccc(-c2nc3nc4ccccc4nc3n2Cc2ccco2)cc1 | -26% | – |
| CCOC(=O)c1ccccc1NC(=O)CSc1nnc(Cc2cccn2C)n1-c1ccc(F)cc1 | – | 36.8 µM (active) |
